Assay type in all cases: functional
The subject of experiment [1] is Plasmodium falciparum. The experiment can be described thus: GSK_TCMDC: Inhibition of Plasmodium falciparum 3D7 in whole red blood cells, using parasite LDH activity as an index of growth. Test compounds present at 2uM.
Experiment [2] has as its system Plasmodium falciparum. Kind of experiment: GSK_TCMDC: Inhibition of Plasmodium falciparum Dd2 in whole red blood cells, using parasite LDH activity as an index of growth. Test compounds present at 2uM.
The next experiment deals with HepG2. Kind of experiment: GSK_TCMDC: Percent inhibition of human HepG2 cell line. Test compounds present at 10uM.

The term Inhibition denotes the drop in the measured response relative to a control, in per cent.

On to `COc1ccc(C2CC(c3cccs3)=NN2C(=O)CNc2ccccc2F)cc1OC` (configuration not stated), for which the Inhibition with Plasmodium falciparum [1] worked out at 87%; in the experiment with Plasmodium falciparum [2], 45%; in the experiment on HepG2, 11%.

In the case of `COc1cccc2c(N/N=C/c3cccc([N+](=O)[O-])c3)ccnc12`, the Inhibition in the experiment with Plasmodium falciparum [1] came out at 100%; with Plasmodium falciparum [2] it was 47%; in the experiment on HepG2, 12%.

Consider `Fc1c(CNCC2CCN(CC3CCCCC3)CC2)cccc1C(F)(F)F.O=C(O)C(F)(F)F`, for which the Inhibition was found to be 93% in the experiment on Plasmodium falciparum [1], 7% in the experiment with Plasmodium falciparum [2] and 35% with HepG2.

For the compound `Nc1c(Cl)cc(C(O)CNCCCCCCCCCc2ccccn2)cc1Cl` (configuration not stated), the Inhibition in the experiment on Plasmodium falciparum [1] is 98%; in the experiment on Plasmodium falciparum [2], 83%; in the experiment on HepG2, 9%.

In the case of `Cc1c(C)n(C2CCCC2)c2ncnc(OC3CCN(CC(=O)NCC4CC4)CC3)c12`, the values for the Inhibition with Plasmodium falciparum [1], in the experiment on Plasmodium falciparum [2] and in the experiment with HepG2 were 89%, 89% and 20%, respectively.

With `O=C(Nc1cc(=O)[nH]c2nc(-c3ccccc3)nn12)C1CCCCC1`, the Inhibition in the experiment with Plasmodium falciparum [1] was found to be 86%; in the experiment with Plasmodium falciparum [2], 89%; with HepG2 it was 0%.

For the compound `O=C(Nc1ccc(-c2cccc(-c3nc4cc(C(F)(F)F)ccc4[nH]3)c2)cc1)Nc1ccc(F)c(F)c1F`, the Inhibition in the experiment with Plasmodium falciparum [1] is on record as 99%; in the experiment with Plasmodium falciparum [2], 85%; in the experiment with HepG2, 58%.

Regarding `O=[N+]([O-])c1ccc2ncnc(Nc3ccc(F)c(Cl)c3)c2c1`, the Inhibition in the experiment on Plasmodium falciparum [1] amounted to 100%; in the experiment on Plasmodium falciparum [2], 65%; in the experiment with HepG2, 0%.

With `O=C(Nc1ccc(OC2CCN(Cc3ccsc3)C2)c(Cl)c1)c1ccc2ncccc2c1.O=C(O)C(F)(F)F` (configuration not stated), the Inhibition was 88% in the experiment on Plasmodium falciparum [1], 10% in the experiment with Plasmodium falciparum [2] and 84% in the experiment on HepG2.

On to `Cc1cccc(NC(=O)Nc2cccc(-c3ccc(-c4nc5cc(C(F)(F)F)ccc5[nH]4)cc3)c2)c1`, for which the figures for the Inhibition in the experiment on Plasmodium falciparum [1], in the experiment with Plasmodium falciparum [2] and in the experiment on HepG2 were 100%, 94% and 44%, respectively.

With `N#Cc1ccc(N2CCN(C(=O)c3cccc(-c4noc(C(F)(F)F)n4)c3)CC2)nc1`, the Inhibition was determined as 84% in the experiment on Plasmodium falciparum [1], 58% in the experiment on Plasmodium falciparum [2] and 18% in the experiment with HepG2.

For the compound `COc1ccccc1C1CCN(C2CCC(NC(=O)/C=C/c3ccc(C(F)(F)F)cc3)CC2)CC1` (configuration not stated), the Inhibition in the experiment with Plasmodium falciparum [1] is on record as 88%; in the experiment with Plasmodium falciparum [2], 7%; in the experiment on HepG2 it was 57%.

Consider `COc1ccc(CNC2CCN(C)CC2)cc1-c1ccc(S(=O)(=O)NC2CCC2)c(F)c1.O=C(O)C(F)(F)F`, for which the Inhibition was found to be 100% in the experiment with Plasmodium falciparum [1], 97% in the experiment on Plasmodium falciparum [2] and 96% in the experiment with HepG2.

`Cc1ccc(O)cc1Nc1ccnc2cc(-c3ccc(CN4CCCCC4)o3)ccc12`: the Inhibition with Plasmodium falciparum [1] came out at 100%; in the experiment with Plasmodium falciparum [2], 99%; in the experiment with HepG2, 16%.

For the compound `N#Cc1ccc(Cn2ccc3c4c(N)nc(N)nc4ccc32)cc1`, the Inhibition in the experiment with Plasmodium falciparum [1] is reported as 92%; in the experiment on Plasmodium falciparum [2], 95%; in the experiment with HepG2, 64%.

With `CCCCN(Cc1cc(Cl)c(OC)c(OC)c1)c1ccc(C(O)(C(F)(F)F)C(F)(F)F)cc1.O=C(O)C(F)(F)F`, the values for the Inhibition in the experiment with Plasmodium falciparum [1], with Plasmodium falciparum [2] and with HepG2 were 98%, 73% and 3%, respectively.

Regarding `O=C(O)C(F)(F)F.c1cc(CN2CCN(c3ccncc3)CC2)cc(-c2ccc(-c3nc4ccccc4[nH]3)cc2)c1`, the results for the Inhibition in the experiment on Plasmodium falciparum [1], in the experiment with Plasmodium falciparum [2] and in the experiment with HepG2 were 100%, 100% and 60%, respectively.

For `CCCCNC(=O)c1cc(CNC2CCCCC2)ccc1-c1cccc(CNCc2ccc(-c3ccccc3)cc2)c1.O=C(O)C(F)(F)F`, the Inhibition in the experiment on Plasmodium falciparum [1] was 100%; in the experiment on Plasmodium falciparum [2], 85%; in the experiment with HepG2, 100%.

Consider `CN(C)CCCNc1nccc(N(C)c2ccc(NC(=O)Nc3cc(C(F)(F)F)ccc3F)cc2)n1.O=C(O)C(F)(F)F`, for which the Inhibition with Plasmodium falciparum [1] was found to be 93%; in the experiment with Plasmodium falciparum [2] it was 25%; in the experiment on HepG2, 97%.

With `COc1ccc(C2CCN(C#N)C2)cc1OC1CCCC1` (configuration not stated), the Inhibition stood at 100% with Plasmodium falciparum [1], 97% in the experiment on Plasmodium falciparum [2] and 9% in the experiment with HepG2.

For `N=C(N)NC(=O)Nc1cc(Br)c(Cl)c(Br)c1`, the Inhibition with Plasmodium falciparum [1] is 100%; with Plasmodium falciparum [2], 83%; with HepG2 it was 0%.

`CCCCCCN1CCC(CNCc2cccc(Cl)c2)CC1.O=C(O)C(F)(F)F`: the values for the Inhibition in the experiment on Plasmodium falciparum [1], in the experiment with Plasmodium falciparum [2] and in the experiment on HepG2 were 85%, 13% and 8%, respectively.

For the compound `Cl.Cl.N=C(N)c1cccc(-c2cc(-c3cccc(C(=N)N)c3)on2)c1`, the Inhibition with Plasmodium falciparum [1] is reported as 96%; with Plasmodium falciparum [2], 78%; in the experiment on HepG2, 8%.

As for `Cl.NC1=NC(c2ccccc2)N(OCc2ccccc2)C(N)=N1` (configuration not stated), the Inhibition with Plasmodium falciparum [1] came out at 96%; in the experiment on Plasmodium falciparum [2], 21%; in the experiment with HepG2, 5%.

Regarding `NC(=O)C1CCN(Cc2ccc(-c3ccc(-c4nc5cc(C(F)(F)F)ccc5[nH]4)s3)cc2)CC1.O=C(O)C(F)(F)F`, the Inhibition in the experiment on Plasmodium falciparum [1] turned out to be 99%; in the experiment on Plasmodium falciparum [2] it was 91%; in the experiment with HepG2 it was 22%.

Turning to `CCCC(CNCc1cccc(OCC)c1)CNc1cc(=O)c2ccccc2[nH]1` (configuration not stated), the values for the Inhibition with Plasmodium falciparum [1], with Plasmodium falciparum [2] and in the experiment on HepG2 were 100%, 97% and 0%, respectively.

For `O=C(Nc1ccc(-c2ccc(-c3nc4cc(C(F)(F)F)ccc4[nH]3)s2)cc1)c1c[nH]cn1`, the Inhibition turned out to be 92% with Plasmodium falciparum [1], 61% in the experiment on Plasmodium falciparum [2] and 66% in the experiment with HepG2.

For `COc1ccc(C=NN=c2cc(C)[nH]c3c(C)cccc23)c2ccccc12`, the figures for the Inhibition with Plasmodium falciparum [1], in the experiment with Plasmodium falciparum [2] and in the experiment on HepG2 were 100%, 98% and 3%, respectively.

As to `CS(=O)(=O)c1ccc(-c2cc(C(F)(F)F)nc(N[C@@H]3CCCC[C@H]3OCc3ccccc3)n2)cc1`, the Inhibition with Plasmodium falciparum [1] was found to be 100%; in the experiment with Plasmodium falciparum [2] it was 99%; in the experiment with HepG2, 8%.

The values are drawn from ChEMBL document CHEMBL1157539, “Thousands of chemical starting points for antimalarial lead identification” (Nature, 2010).
